PK Bst = modulators of Bacillus stearothermophilus pyruvate kinase. purified pyruvate kinase, luminescence ATP production; ribose 5-phosphate activator present at AC10. Potency, µM. 1.2% of 51,000 active. AID 361; in the data active means potency below about 11 µM; inconclusive means mostly about 12 µM to 25 µM;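 the screen sought inhibitors and activators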;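 further: scaled between full activation by ribose 5 phosphate and full inhibition by luteolin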
Ub-GFP proteasome = inhibits proteasome, raising ubiquitin-GFP reporter fluorescence; Ubiquitin-GFP reporter cells, proteasome inhibition, GFP fluorescence; response scale: untreated = 0%, 10 µM MG-132 = 100%; Potency, µM (titrated, usually from 45.9 µM), without a hit: at the highest dose activation (GFP accumulation), most hits filed as activators; 67,000 tested, under 10 active; active means well fitted activation curve with a large enough effect, not every such curve was filed as active; inconclusive means small, poorly fitted or top-dose-only effect, or another doubt; inactive means no such curve, though single readings can be large or run the other way
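Proteasome blockade was scored as a rise in GFP-expressing U2OS cells carrying a ubiquitin(G76V)-GFP construct, imaged after 4 hr compound treatment at 37 °C across a 46 uM–2.9 nM series.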
GBA activity = modulators of human glucocerebrosidase. P04062. purified enzyme, resorufin glucoside fluorescence (screen aimed at inhibitors), 20 min. Potency, µM. 1.1% of 48,000 active; in the data active means potency below about 15 µM; inconclusive means mostly about 16 µM to 33 µM;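 further: the screen sought inhibitors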
Target sequence (P04062 whole entry, looked up): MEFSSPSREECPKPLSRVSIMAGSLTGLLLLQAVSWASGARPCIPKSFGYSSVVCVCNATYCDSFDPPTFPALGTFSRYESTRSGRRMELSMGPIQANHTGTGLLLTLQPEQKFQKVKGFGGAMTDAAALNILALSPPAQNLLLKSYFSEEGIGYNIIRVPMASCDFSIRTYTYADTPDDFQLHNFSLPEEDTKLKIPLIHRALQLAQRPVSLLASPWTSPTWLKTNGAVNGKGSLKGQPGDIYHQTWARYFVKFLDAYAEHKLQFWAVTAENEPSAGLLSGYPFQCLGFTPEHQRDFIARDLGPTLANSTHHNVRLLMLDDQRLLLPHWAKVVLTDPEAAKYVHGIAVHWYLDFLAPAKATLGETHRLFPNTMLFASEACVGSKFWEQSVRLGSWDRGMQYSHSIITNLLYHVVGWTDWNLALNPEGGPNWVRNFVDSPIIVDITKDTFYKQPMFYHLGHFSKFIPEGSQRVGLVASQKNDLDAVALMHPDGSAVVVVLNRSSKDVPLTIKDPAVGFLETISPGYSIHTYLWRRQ
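Compounds titrated against 0.2 nM normal enzyme, 30 uM resorufin beta-D-glucopyranoside substrate, citrate/phosphate buffer with taurocholate and tween-20, pH 5.9. Reaction ran 20 min at room temperature; fluorescence (Ex 548/Em 600) gave AC50.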
HEK293 cAMP cs = counter-screen for TSHR agonists: cAMP increase in parental HEK293; parental HEK293 CNG cAMP sensor, membrane potential fluorescence; Potency, µM (titrated, usually from 57.1 µM), for inactives: at the highest dose activation, actives largely listed as activators; 2.5% of 73,000 active; further: % of control where 0% means no effect; nearly all actives have a fitted effect of over 55% in size
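Parental HEK 293 cells stably expressing a modified CNG channel (no TSHR) report cAMP rise as membrane depolarization. Membrane potential dye with 100 uM RO 20-1724 was loaded for 60 min at room temperature, then compound added for 30 min; fluorescence read at 590 nm.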
USP2a inh = USP2a (human) protease inhibition; O75604; USP2a enzymatic assay, qHTS inhibition; Potency, µM (highest dose often 38.3 µM), without a hit: at the highest dose activity change, negative = inhibition, hits mostly inhibitors; 0.1% of 60,000 active; further: nearly all actives have a fitted effect of over 60% in size
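USP2 core (20nM final) preincubated 30 min RT with compound, then Ub-PLA2 20nM and NBD C6-HPC 20uM final added; buffer 20mM Tris-HCl pH 8.0, 2mM CaCl2. Fluorescence Ex 460/Em 535 read at 0 and 2.5 h; normalized to NEM.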
TSHR agonist = activates the human thyroid stimulating hormone receptor. Potency, µM (doses to about 57.1 µM), for the others: at the highest dose activation, usual class: activators. P16473. HEK293-CNG-TSHR cells (CNG channel as cAMP sensor), membrane potential dye, cAMP. 0.48% of 73,000 active. AID 926; active means well fitted activation curve with a large enough effect in the main read-out, with a control signal flat, not every such curve was filed as active; inconclusive means small, poorly fitted or top-dose-only effect, or a change in a side signal; inactive means no such curve, though single readings can be large or run the other way; % of control where 0% means no effect;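 further: the control signal comes from parental cells without the receptor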
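HEK 293 cells stably expressing TSHR and a cAMP-gated CNG channel; parental CNG-only cells as counterscreen. Cells preloaded 60 min with membrane potential dye plus 100 uM RO 20-1724, then compound 30 min; fluorescence read at 590 nm.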
The depositor's hits bear a star; i = inactive; ? = inconclusive; nt = not tested or not shown; [ ] = another dose, or the depositor's remark. In the library only some 4.1% were active in any assay of this set; here they are far more common. Unless noted, the call rests on the fitted dose curve; in most records, active means well fitted curve in the direction sought with a large enough effect; inconclusive means small, poorly fitted or top-dose-only effect, or another doubt; inactive means no such curve, though single readings can be large; an effect the other way counts as inactive or inconclusive. Potency means the concentration at half of the fitted maximal effect.

SMILES	PK Bst	Ub-GFP proteasome	GBA activity	HEK293 cAMP cs	USP2a inh	TSHR agonist
Cc1cccc(-n2ncc3c(NCc4cccs4)ncnc32)c1	nt	3%	14*	2%	0%	-3%
CCOC(=O)C(NC(=O)c1ccc(OC)cc1)(OCC1(CC)COC1)C(F)(F)F (centres undefined)	>57	-1%	>77	22%	5%	7.9µM*
Cc1ccc(-c2nnc(N3CCN(c4ccccn4)CC3)c3ccccc23)cc1	>57	-6%	>77	-5%	-1%	14%
COc1ccc2c3c([nH]c2c1)[C@H]1C[C@@H]2[C@@H](C[C@@H](O)[C@H](OC)[C@H]2C(=O)O)CN1CC3	nt	-6%[9.17 µM]	nt	?	nt	?
COc1ccc(CNc2ccnc(-c3ccccc3CN(C)C)n2)c(OC)c1	nt	-2%	nt	?	-5%	?
CC(=O)N1CCN(c2ccc(NCc3ccccc3)cc2)CC1	>57	-5%	13*	-10%	1%	-3%
c1ccc(-n2nnc3c(N4CCOCC4)ncnc32)cc1	9.2*	-1%	>77	4%	-3%	-2%
O=S1(=O)N[C@H]2CC[C@@H]3NS(=O)(=O)N[C@H]4CC[C@H](N1)N4S(=O)(=O)N23	nt	-9%[9.17 µM]	nt	4%[11.4 µM]	nt	7%[11.4 µM]
N#Cc1nc(-c2ccc(Cl)cc2)oc1N1CCCCC1	5.1*	nt	nt	nt	nt	nt
OCCN1CCN(c2nc(-c3ccccc3)nc3c2oc2ccccc23)CC1	6*	-1%	i	-2%	16%	nt
O=S(=O)(c1cccc2cccnc12)N1CCc2ccccc21	1.4*	-1%	>77	?	-10%	?
CCCCOCCOCCOCc1cc2c(cc1CCC)OCO2	nt	nt	nt	32µM*	nt	?
CCCCC(=O)NCCc1c(Cc2ccccc2)[nH]c2ccccc12	nt	0%	nt	13%	nt	nt
CCOC(=O)c1ccc(NC(=O)c2cc3ccccc3o2)cc1	nt	-9%	nt	25µM*	13%	?
COC(=O)[C@@]1(Cc2ccc(OC)cc2)[C@H]2c3cc(C(=O)N4CCCC4)n(CCO)c3C[C@H]2CN1C(=O)c1ccccc1	nt	nt	nt	16%	nt	1%
Cc1cc(S(=O)(=O)N(Cc2ccccc2)Cc2ccc(N(C)C)cc2)ccc1-n1cnnn1	>57	-4%	8.5*	-5%	-3%	10%
CCOC(=O)C1CCN(c2nc(-c3ccccc3)nc3c2oc2ccccc23)CC1	i	-1%	7.4*	20%	8%	nt
CN1CCN(c2ncc3nc(-c4cccs4)c(=O)n(C[C@H]4CCCO4)c3n2)CC1	nt	-1%	nt	9%	115%	8%
COc1ccc(Nc2cc(C)nc(N3CCOCC3)n2)cc1	1.5*	nt	11*	0%	-2%	3%
Cc1nn(-c2ccccc2)c2sc(C(=O)N3CCCCC3)cc12	>57	0%	>77	24%	?	28%
CCSc1nnc(NC(=O)c2ccc(Br)s2)s1	>57	-7%	1*	6%	1%	-2%
CCc1cc2ccccc2nc1SCC(=O)Nc1cc(C)on1	>57	-8%	>77	25µM*	-4%	?
COc1ccc(-n2nc(C(=O)Nc3ccc4c(c3)OCO4)c3ccccc3c2=O)cc1	>57	6%	>77	16µM*	35%	?
C=CCNC(=O)c1ccc(Cl)cc1Cl	7.3*	15%	>77	3%	-1%	4%
COc1ccc2cccc(N3CCN(CCNC(=O)c4ccc(F)cc4)CC3)c2c1	nt	0%	nt	13%	nt	20%
SMILES	PK Bst	Ub-GFP proteasome	GBA activity	HEK293 cAMP cs	USP2a inh	TSHR agonist
CCOC(=O)c1ccc(NC(=O)CSc2nc3c(c(=O)n2C)SC(C)C3)cc1 (centres undefined)	nt	-8%	nt	20µM*	nt	?
Clc1cccc(Cl)c1Cn1cnc(=NCc2ccco2)c2[nH]cnc21	2.2*	-1%	nt	22%	55%	18%
CO/N=C(\C(=O)N[C@@H]1C(=O)N2C(C(=O)O)=C(CSc3nc(=O)c(O)nn3C)CS[C@@H]12)c1csc(N)n1	nt	-2%	nt	-8%	-5%	2%
c1ccc(Nc2nc(-c3cccs3)cs2)nc1	3.6*	-1%	>77	-19%	15%	-12%
CN(C)C(=O)c1ccc(-c2ccc3ncnc(N(C)Cc4ccco4)c3c2)cc1	nt	-2%	nt	27%	47%	nt
N=c1n(CCO)c2ccccc2n1CCOc1ccccc1	>57	-6%	6*	27%	4%	9%
COc1cccc(Cn2c(=O)c(C)nc3cnc(N4CCN(C)CC4)nc32)c1	nt	6%	nt	11%	230%	5%
O=S(=O)(c1ccc(Oc2ccc(Br)cc2F)nc1)N1CCCCC1	>57	0%	nt	25µM*	0%	?
CC(C)=CCC/C(C)=C/CO/N=C1/C[C@@H](O)[C@@H](O)[C@@H]2[C@@H]3C(=O)N(C4CCCCC4)C(=O)[C@H]3CC[C@@H]12	nt	nt	nt	-12%[11.4 µM]	nt	-9%[11.4 µM]
CN(C)CCN(c1ccccn1)c1ccccn1	nt	-3%[9.17 µM]	nt	-2%[11.4 µM]	nt	2%[11.4 µM]
CCN(CC)c1ccc(C2C(C(=O)OCCOC(C)C)=C(C)NC3=C2C(=O)CCC3)cc1 (centres undefined)	nt	22%	nt	-2%	22%	7%
CC1(C)Cc2c(sc3nc(SCC(=O)N4CCOCC4)nc(N)c23)CO1	>57	4%	14*	?	21%	?
CCS(=O)(=O)Nc1ccc(-c2nnc(SCC(=O)c3ccc(NC(C)=O)c(OC)c3)o2)cc1	>57	3%	>77	-5%	12%	-4%
O=c1c(-c2cc(F)cc(F)c2)nc2cnc(N3CCNCC3)nc2n1C1CC1	nt	-2%	nt	3%	128%	-12%
Cc1nn(Cc2ccccc2)c(Cl)c1C(=O)OCc1nnc(-c2ccc(Cl)cc2)o1	?	6%	>77	25µM*	23%	?
N#Cc1ccc(CN2CC[C@@]3(CCCN(S(=O)(=O)c4ccccc4)C3)C2)cc1	nt	-2%	nt	29%	83%	24%
c1ccc(N2CCN(c3ncnc4c3oc3ccccc34)CC2)cc1	nt	-3%	nt	20µM*	7%	?
CCOc1ccccc1NC(=O)CC1Nc2ccccc2NC1=O (centres undefined)	>57	3%	>77	-19%	5%	-1%
O=C(O)[C@H]1O[C@H]1C(=O)O	nt	4%[9.17 µM]	nt	18%[11.4 µM]	nt	-1%[11.4 µM]
O=c1c2ccccc2nnn1CSc1nnc(-c2ccc3c(c2)OCO3)o1	>57	-2%	8.8*	28%	8%	nt
CCNc1ncc2nc(-c3ccc(F)cc3)c(=O)n(-c3ccccc3)c2n1	nt	0%	nt	?	51%	?
CCCCOCCCNC(=O)c1ccc2c(c1)OCO2	nt	13%[9.17 µM]	nt	27%[11.4 µM]	7%[7.66 µM]	15%[11.4 µM]
COc1cc(=O)n(C)c2cc(N(C)C)ccc12	4.9*	-3%	nt	-4%	-13%	-8%
CCOCCCNS(=O)(=O)c1ccc2c(c1)CCN2C(C)=O	>57	-7%	>77	11%	4%	-2%

Compound activity as filed in PubChem BioAssay.
